# Source: PubChem BioAssay AID504408 (Broad Institute, 2011)
# In all, about 300,000 compounds went through this assay and about 5,200 (1.7%) were called active. The sample holds actives, similar compounds and a random draw of the others, so the mix is not that of the screen. A number with no mark means an inactive call.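 How the source made its calls: active means mean replicate activation of at least 50% with a set share of replicates each reaching 50%; inconclusive means only one of those two conditions met; inactive means mean below 50% and too few replicates reaching it.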
# Assay: HSF-1 activators, primary screen, NIH3T3-HGL cells, MG132 stress, luminescence, single point (AID 504408);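 further: 0% = median of the neutral control wells and 100% = twice that signal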
# Settings: NIH3T3-HGL HSF-1 luciferase reporter, MG132, 8 h; at 9 µM; hits give high values; 100% = twice DMSO control signal
row,SMILES,activation
1,COC(=O)CN1C(=S)N(c2ccccc2)C(=O)C1CC(=O)Nc1ccc(Cl)cc1 (stereo not given),4.42%
2,CC(C)c1cc(C(=O)N/N=C/C(Br)=C/c2ccccc2)n[nH]1,40.2%
3,CC(=O)Nc1ccc(NC(=O)C(C)OC(=O)C2CC(=O)N(CCc3ccccc3)C2)cc1 (stereo not given),-21.8%
4,O=C(Nc1ccc(F)cc1)c1cc2c(s1)CCCC2,91.6% (active)
5,CCOc1ccc(S(=O)(=O)N2CCC(C(=O)OCc3ccc(OC)cc3)CC2)cc1,10.2%
6,COc1cccc(C(=O)Nc2ccc(N3CCN(C(=O)c4ccco4)CC3)cc2)c1,-17.6%
7,Cc1csc(NC(=O)CSc2nc(=O)n(CCCN(C)C)c3c2CCC3)n1,-4.76%
8,O=C(CSc1cccc2cccnc12)N/N=C/c1cccnc1,161% (active)
9,Cc1ccc(N/C=C/C(=O)c2ccccc2)cc1C,77.8% (active)
10,CCSc1nnc(-c2cc3c(s2)-c2ccccc2CC3)o1,51.8% (active)
11,CCOC(=O)/C=C/C(=O)OCC(=O)NC(c1ccccc1)c1ccccc1,177% (active)
12,COc1ccc(C(=O)N2CC3(C)CC2CC(C)(C)C3)cc1OC (stereo not given),-7.35%
13,Cc1cccc(Oc2c([N+](=O)[O-])c(=O)n(C)c3ccccc23)c1,110% (active)
14,COc1cccc(NC(=O)CSc2nccn(-c3ccc4c(c3)OCCO4)c2=O)c1,8.35%
15,CCc1c(C)sc(NC(=O)c2cccs2)c1C(N)=O,39.5%
16,CC(=NCc1ccc2c(c1)OCO2)C1=C(O)c2ccccc2C1=O,33.7%
17,COc1ccc(NC(=O)CCC(=O)N2CCN(S(=O)(=O)c3ccc(C)cc3)CC2)c(OC)c1,-9.72%
18,Cc1ccc(NC(=O)CN2C(=O)NC(C)(c3ccc(Cl)cc3)C2=O)c(Br)c1 (stereo not given),78.5% (active)
19,CN(c1cccc(NC(=O)c2ccc(CN3CCc4ccccc4C3)cc2)c1)S(C)(=O)=O,21.2%
20,COC(=O)c1sccc1NC(=O)c1ccc(Cl)cc1,12.5%
21,COc1cc(SC)ccc1C(=O)Nc1cc(C)ccn1,55.7% (active)
22,COc1ccc(OC)c(CNC(=O)CCc2nc(-c3cccs3)no2)c1,-8.19%
23,Cc1ccc(OCCNC(=O)CNC(=O)c2ccc(C)c(C)c2)cc1,16.2%
24,CCN(CC(=O)Nc1ccc(C)c(S(=O)(=O)N(C)C)c1)Cc1ccccc1,3.82%

row,SMILES,activation
1,CCN1C(=O)[C@H]2[C@@H](c3ccc(-c4ccc(OC)cc4)cc3)N[C@@](Cc3ccccc3)(C(=O)OC)[C@H]2C1=O,22.5%
2,CCCOC(=O)Cc1c(O)c2ccccc2[nH]c1=O,-21.7%
3,COc1cc(SC)ccc1C(=O)Nc1nc(C)cs1,-71.7%
4,O=C(Nc1ccc(Cl)cn1)c1ccc2c(c1)OCCO2,9.46%
5,COc1ccc2oc(=O)c(C(=O)N3CCCC3)cc2c1,6.28%
6,O=C1c2cccc3cc(Br)cc(c23)C(=O)N1Nc1ccccc1,-9.54%
7,Cc1nnc(N/N=C/c2ccccn2)[nH]c1=O,-18.5%
8,CC[C@@]12C(=O)N(c3ccccc3)C(=O)N1[C@H](c1ccc(Br)cc1)[C@@H]1C(=O)N(C(C)(C)C)C(=O)[C@@H]12,-15%
9,COc1ccccc1NS(=O)(=O)c1ccc(C)c(C(=O)NCC(c2ccco2)N(C)C)c1 (stereo not given),-1.37%
10,CCOC(=O)c1sc(-c2cccc([N+](=O)[O-])c2)cc1N,24.4%
11,O=C(O)CC1=C(Nc2ccccc2)C(=O)N(c2ccccc2)C1c1ccc(Cl)cc1 (stereo not given),65.5% (active)
12,O=C1CN(c2nc(-c3ccccc3)c3cc(Br)ccc3n2)c2ccccc2N1,-21.4%
13,CC(=O)NCCc1nc2cc(NC(=O)c3ccccc3)ccc2n1C,-16.5%
14,CCn1c2ccccc2c2cc(NC(=O)C/C(C)=N/NC(=O)c3ccccc3N)ccc21,87.9% (active)
15,Cc1onc(C(=O)Nc2ccc3c(c2)OCO3)c1[N+](=O)[O-],10.2%
16,Cc1cccc(Nc2nc3c(S(=O)(=O)c4ccccc4)nnn3c3ccccc23)c1C,8.48%
17,Cc1cc(=O)[nH]c(SCC(=O)Nc2ccc(Br)cc2)n1,2.91%
18,CCN(CC(=O)Nc1c(F)cccc1F)C(=O)c1ccc(-c2ccccc2)cc1,0.0275%
19,Cc1ccnc(NC(=O)c2ccoc2C)c1,17.6%
20,COc1ccccc1C(=O)NC(CCSC)C(=O)NNC(=O)c1ccccc1C (stereo not given),-15.3%
21,C/[N+]([O-])=C\c1ccc([N+](=O)[O-])o1,-2.43%
22,Cc1cc(CO)nn1-c1ccc([N+](=O)[O-])cc1,-10.6%
23,COc1ccc(C(=O)c2c3ccc([N+](=O)[O-])cc3[n+]([O-])n2CCCN)cc1,11.6%
24,COc1cc(NC(=O)c2cc([N+](=O)[O-])ccc2Br)ccc1NC(=O)c1ccco1,111% (active)

row,SMILES,activation
1,O=C(NC1CCCC1)c1ccc(Br)s1,7.08%
2,Cc1ccccc1NC(=O)C1CCCN(C(=O)NCc2ccccc2)C1 (stereo not given),66.9% (active)
3,CCOc1ccc(CCNC(=O)COC(=O)c2ccc(F)c(S(=O)(=O)N3CCOCC3)c2)cc1OCC,-9.54%
4,COc1ccc(F)cc1S(=O)(=O)NCC(c1ccc2c(c1)OCO2)N1CCN(C)CC1 (stereo not given),7.05%
5,CSc1ccc(S(=O)(=O)NCC(=O)OCC(=O)NC2(C#N)CCCCC2)cc1[N+](=O)[O-],1.77%
6,Cc1ccc(N(CC(=O)Nc2cccc(N(C)S(C)(=O)=O)c2)S(C)(=O)=O)cc1,0.04%
7,COc1ccc(C(=O)Nc2ccccc2C(=O)NCc2ccco2)cc1,10.2%
8,COc1ccc(OCCCON2C(=O)c3ccccc3C2=O)cc1,3.41%
9,O=C(c1ccc(F)c(S(=O)(=O)N2CCOCC2)c1)N(CCc1ccccc1)Cc1ccccc1,6.07%
10,CC(C)NC(=S)N1CCN(C(c2ccccc2)c2ccccc2)CC1,13.7%
11,CCCCn1c(N)c(N(CCOC)C(=O)COc2c(C)cccc2C)c(=O)[nH]c1=O,-3.47%
12,O=C(COc1cccc2c1CCNC2=O)NC1CCCCC1,-2.8%
13,COc1ccc(C(C(=O)NCC2CCCO2)N(C(=O)Cn2nnc3ccccc32)c2ccc(NC(C)=O)cc2)cc1OC (stereo not given),84% (active)
14,COc1ccc(CNC(=O)C2CCCC2)cc1,-6.99%
15,Cc1nn2cc(-c3ccc(Cl)cc3)cnc2c1Br,58.7% (active)
16,COc1cccc(N(CC(=O)N2CCc3ccccc3C2)S(C)(=O)=O)c1,69.4% (active)
17,N#Cc1c(N)n(CCOC(=O)c2ccc(Cl)cc2)c2nc3ccccc3nc12,26.8%
18,O=S(=O)(Nc1cccc(-c2ccc(N3CCOCC3)nn2)c1)c1ccc(Cl)c(Cl)c1,5.14%
19,Cc1cccc(NC(=O)CSc2nc3[nH]ncc3c(=O)[nH]2)c1,7.39%
20,COc1ccc(CNS(=O)(=O)c2cc3c4c(c2)CCN4C(=O)CC3)cc1,30.7%
21,Cc1n[nH]c(=O)c2c(NC(=O)CSc3ccccc3F)oc(C)c12,6.59%
22,CC(C)COc1ccc(C(=O)OCC(=O)NCCC2=CCCCC2)cc1,-2.4%
23,Cc1ccc(-n2ncc3c(=O)[nH]cnc32)c(C)c1,-3.73%
24,CCCN(CC(=O)Nc1ccccc1OC)C(=O)CCC(=O)c1ccc(F)cc1,-3.54%

row,SMILES,activation
1,CCOC(=O)c1c(C)[nH]c(C(=O)OCC(=O)c2ccc(OC)cc2OC)c1C,-6.52%
2,COc1ccc(NC(=O)CN(C)C(=O)c2ccc(NC3CC3)c([N+](=O)[O-])c2)cc1,5.08%
3,COc1ccccc1NC(=O)Nc1nc(CC(=O)Nc2ccccc2F)cs1,23.4%
4,O=C(O)c1cc(Cl)c(Cl)cc1C(=O)Nc1cccc2ncccc12,56.4% (active)
5,CC(=O)CC[C@@H](C)O[C@@H]1OC(C)[C@H](O)CC1O (stereo not given in full),-8.11%
6,COc1ccc(-c2csc3nc(-c4ccccc4F)oc(=O)c23)cc1OC,164% (active)
7,N#Cc1ccc(-c2ccc(Cl)cc2)nc1Oc1ccc(F)cc1,82.1% (active)
8,CSc1ccc(/C=C2\NC(=O)NC2=O)cc1,20.8%
9,CCOC(=O)C1=C(C)N=C2c3ccccc3C(=O)C2C1c1ccc(Br)cc1 (stereo not given),-1.71%
10,Cc1ccc(S(=O)(=O)N2CCN(C(=O)Cc3sc(C)nc3-c3ccc(F)cc3)CC2)c(C)c1,5.21%
11,COc1ccc(NC(=O)CN(C)C(=O)Cc2coc3cc(C)c(C)cc23)cc1,-0.425%
12,CC(C)c1cc(CN2CCOCC2)cc(C(C)C)c1O,4.46%
13,Cc1ccc(-c2cn3cc([N+](=O)[O-])ccc3n2)cc1,29.6%
14,COc1cc2ccccc2cc1C(=O)N1CCOCC1,-5.8%
15,Cc1onc(-c2c(F)cccc2Cl)c1C(=O)N(C)CC(=O)Nc1cccc(F)c1,-3.94%
16,CCS(=O)(=O)c1ccc2oc(SCC(=O)N3c4ccccc4CC3C)nc2c1 (stereo not given),-9.09%
17,COc1ccc(/C=N/NC(=O)c2cccc(C(F)(F)F)c2)cc1,0.104%
18,CC1CCN(C(=O)COC(=O)c2cc(S(=O)(=O)N3CCOCC3)ccc2Cl)CC1,-3.43%
19,O=C1CCCCC1Sc1ccc(Cl)cc1[N+](=O)[O-] (stereo not given),8.24%
20,O=C1c2ccccc2C(=O)N1CCOc1ccc(F)cc1,43.4%
21,Cc1cccc(NC(=O)C2CCCN(C(=O)NCc3ccccc3)C2)c1C (stereo not given),23.5%
22,CCOC(=O)C1=C(c2ccc(OC)cc2)C(=O)c2ccccc2C1=O,82.9% (active)
23,Cc1ccc(-n2cc3ccc([N+](=O)[O-])cc3n2)cc1,59.2% (active)
